Data on 17 molecules can be found in PubChem BioAssay (NCATS).

Assay [1] is described as follows: qHTS profiling of the MIPE4 collection as inhibitors of Plasmodium falciparum (DD2) proliferation (Rep 2) (AID 743346; call rule not given here). The settings on record: P. falciparum Dd2 in erythrocytes, SYBR Green DNA, 72 h; at 28.5 µM unless noted. In outline: (§1)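 Erythrocytes infected with P. falciparum (0.3% parasitemia, 2.5% hematocrit) incubated with compounds 72 h at 37 C, 5% CO2. Lysis with saponin/Triton buffer containing SYBR Green I, overnight at room temperature in the dark; DNA fluorescence (485/535 nm) normalised to 0.29 uM artemisinin and DMSO.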

Assay [2] is described as follows: qHTS profiling of the MIPE4 collection as inhibitors of Plasmodium falciparum (HB3) proliferation (AID 743347; call rule not given here;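 also: plate controls were DMSO vehicle wells for no effect and artemisinin wells for full effect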). The conditions noted are these: P. falciparum HB3 in erythrocytes, SYBR Green DNA, 72 h; at 28.5 µM unless noted. Put shortly: as §1
Assay [3] is described as follows: High-throughput drug toxicity screening in the BPDCN cell line Gen2.2 (AID 1224824; call rule not given here;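 also: cells exposed to compounds for 48 h before reading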). The settings on record: Gen2.2 BPDCN cells; at 45.8 µM (top of the series) unless noted. Put shortly: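 Readout is ATP luminescence from Gen2.2 cells after two days of drug exposure in serum-containing medium at 37 °C. Values express percent activity, with vehicle defining full signal and 9.2 uM bortezomib defining zero.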

A short description of assay [4]: qHTS assay for measurement of the activity of small molecule inhibitors on Zika virus induced Caspase-3 activity in human iPSC derived neural progenitor cells (hNPCs) (AID 1224857). Also: nearly all actives have a fitted effect of over 65% in size. Also: potency is read from the fitted curve at half-maximal effect. In outline:
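Caspase-3/7 induction by a 6-hour ZIKV infection was quantified with a luminescent Caspase-Glo 3/7 reagent incubated 30 minutes at room temperature. Compounds were preincubated with hNPCs for 1 hour; inhibition was calculated against uninfected and infected control wells.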
A general note: qHTS replaces the single test concentration by a dilution series.

Assay [5] is described as follows: qHTS assay for measurement of the activity of small molecule inhibitors on Zika virus induced Caspase-3 activity in human astrocytoma cells (AID 1224859).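 Also: plate controls were ZIKV-infected untreated cells for no effect and uninfected cells for full effect.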 Put shortly:
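In SNB-19 cells plated at 250 cells/well and grown 16-20 h, compounds were applied 1 h before ZIKV (2 FFU/cell). Six hours later caspase-3/7 luminescence was recorded.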

A short description of assay [6]: qHTS Screen of the MIPE 4.0 Collection Against Ewings Sarcoma (RDES) (AID 1259252). Also: nearly all actives have a fitted effect of over 35% in size. Also: potency is read from the fitted curve at half-maximal effect. In outline:
(§2)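 Dose series incubated 48 h with cells in RPMI plus 5% FBS, glutamine and penicillin/streptomycin; cell viability then quantified via CellTiter-Glo.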

Assay [7] in a line: qHTS Screen of the MIPE 4.0 Collection Against Ewings Sarcoma (TC71) (AID 1259253). Also: nearly all actives have a fitted effect of over 40% in size. Also: potency is read from the fitted curve at half-maximal effect. In outline: as §2
The nature of assay [8]: qHTS Screen of the MIPE 4.0 Collection Against Ewings Sarcoma (EW8) (AID 1259255). Also: nearly all actives have a fitted effect of over 35% in size. Also: potency is read from the fitted curve at half-maximal effect.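 As to viability: 100% = DMSO-treated cells and 0% = medium-only wells without cells.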 Put shortly:
as §2

Assay [9] can be described thus: qHTS Screen of the MIPE 4.0 Collection Against Ewings Sarcoma (TC32) (AID 1259256). Also: nearly all actives have a fitted effect of over 45% in size. Also: potency is read from the fitted curve at half-maximal effect. Put shortly: as §2
A short description of assay [10]: High-throughput drug toxicity screening in the BPDCN cell line Cal-1 (AID 1224825; call rule not given here). The conditions noted are these: Cal-1 BPDCN cell viability, qHTS; at 45.8 µM (top of the series) unless noted. Put shortly: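 Cal-1 cells, 500 per well in phenol-red-free RPMI with 10% FBS, exposed to compounds for 48 hours at 37C, 5% CO2. Viability read by CellTiter-Glo luminescence; percent activity normalized to DMSO (100%) and 9.2 uM bortezomib final (0%).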

SMILES strings stand for the structures. Inconclusive results are not listed. Calls of active or inactive are those of the source. Unless noted, calls follow the shape of the dose curve; as a rule, active = well fitted inhibition curve with a large enough effect; inconclusive = small, poorly fitted or top-dose-only effect; inactive = no such curve, though single readings can be large or run the other way.

In the case of `CC(=O)OC[C@@H]1O[C@@H](n2ccc(=O)[nH]c2=O)[C@H](OC(C)=O)[C@H]1OC(C)=O`, the parasite growth, % of control (lower = inhibition) in assay [1] turned out to be 141%. In assay [2], the growth, % of control came to 250%. The cell viability, % of control (lower = more cytotoxic) in [3] is 154%. The Potency result in [4], in assay [5], in assay [6], in assay [7], in assay [8] and in [9] was “inactive” in each case.

On to `COC(=O)C1C2CC3c4[nH]c5cc(OC)ccc5c4CCN3CC2CC(OC(=O)c2cc(OC)c(OC)c(OC)c2)C1OC` (configuration not stated), for which, in [1], the parasite growth, % of control (lower = inhibition) was found to be 20%. In [2], the growth, % of control was 9.05%. For the same molecule, the cell viability, % of control (lower = more cytotoxic) in assay [3] was 120%. The molecule further registered a viability (% of control) in assay [10] of 78.7%. Further, the Potency entry in [4] and in [5] was “inactive” in each case. The Potency in assay [8] is 2960 nM (active); in assay [9] it was 2350 nM (active).

Turning to `Cn1c(Nc2ccc(C(F)(F)F)cc2)nc2cc(Oc3ccnc(-c4ncc(C(F)(F)F)[nH]4)c3)ccc21`, the parasite growth, % of control (lower = inhibition) in assay [1] worked out at 19.4%. Also, in assay [2], the growth, % of control is 8.58%. Moreover, in [3], the cell viability, % of control (lower = more cytotoxic) is 9.63%. For the same molecule, the viability (% of control) in assay [10] came to 13.2%. For the same molecule, the Potency entry in assay [4] and in assay [5] was “inactive” in each case. For the same molecule, the Potency was 5260 nM (active) in assay [8] and 2090 nM (active) in [9].

Turning to `CCOC(=O)C=C[C@H](C[C@@H]1CCNC1=O)NC(=O)[C@@H](CC(=O)[C@@H](NC(=O)c1cc(C)on1)C(C)C)Cc1ccc(F)cc1`, the parasite growth, % of control (lower = inhibition) in assay [1] is 41.1%. Further, in [2], the growth, % of control came to 37.6%. The cell viability, % of control (lower = more cytotoxic) in assay [3] turned out to be 74.1%. The Potency result in [4], in assay [5], in assay [6], in assay [8] and in [9] was “inactive” throughout.

Consider `C[C@H](NC(=O)Cc1cc(F)cc(F)c1)C(=O)N[C@H](C(=O)OC(C)(C)C)c1ccccc1`, for which the parasite growth, % of control (lower = inhibition) in assay [1] was determined as 79.9%. Also, in assay [2], the growth, % of control is 99.7%. Moreover, the cell viability, % of control (lower = more cytotoxic) in assay [3] turned out to be 89%. In assay [10], this molecule returned a viability (% of control) of 96.1%. The Potency result in assay [4], in [5], in [8] and in assay [9] was “inactive” in each case.

For `CCOc1cc2c(c(F)c1OCC)C(=N)N(CC(=O)c1cc(N3CCOCC3)c(OC)c(C(C)(C)C)c1)C2`, in assay [1], the parasite growth, % of control (lower = inhibition) amounted to 11.7%. This molecule returned a growth, % of control in assay [2] of 6.22%. In addition, in [3], the cell viability, % of control (lower = more cytotoxic) came out at 4.1%. The Potency result in assay [4] and in assay [5] was “inactive” throughout. For the same molecule, the Potency was 9350 nM (active) in [6], 10500 nM (active) in assay [7] and 13200 nM (active) in assay [8].

Consider `CC[C@@]1([C@@H]2O[C@@H]([C@H]3O[C@@](O)(CO)[C@H](C)C[C@H]3C)C[C@H]2C)CC[C@H]([C@]2(C)CC[C@]3(C[C@H](O)[C@@H](C)[C@@H]([C@@H](C)[C@@H](OC)[C@H](C)C(=O)O)O3)O2)O1`, for which the parasite growth, % of control (lower = inhibition) in assay [1] turned out to be 9.17% [at 9.64 µM]. In addition, in [2], the growth, % of control was 3.89% [at 9.64 µM]. For the same molecule, the cell viability, % of control (lower = more cytotoxic) in assay [3] is 27.8% [at 23.2 µM]. The molecule further displayed a viability (% of control) in assay [10] of 65.7% [at 23.2 µM]. In addition, the Potency result in assay [4] and in assay [5] was “inactive” throughout. For the same molecule, the Potency is 257 nM (active) in assay [7] and 162 nM (active) in [8].

In the case of `CN(C)c1ccc2cc(C(=O)N[C@@H](CCCN=C(N)CCl)C(=O)NCc3ccccc3)ccc2c1`, in [1], the parasite growth, % of control (lower = inhibition) amounted to 9.19%. In assay [2], this molecule gave a growth, % of control of 9.16%. Moreover, the cell viability, % of control (lower = more cytotoxic) in [3] came to 1.99%. In addition, the Potency was 20900 nM (active) in assay [4]; 833 nM (active) in [6]; 11800 nM (active) in assay [7]; 9350 nM (active) in [8]; 7430 nM (active) in [9]. Besides, the Potency entry in assay [5] is “inactive”.

On to `CC(=O)OCC(=O)[C@@]12N=C(C)O[C@H]1C[C@H]1[C@@H]3CCC4=CC(=O)C=C[C@]4(C)[C@@H]3[C@@H](O)C[C@@]12C`, for which, in assay [1], the parasite growth, % of control (lower = inhibition) was found to be 68.3%. The molecule also had a growth, % of control in assay [2] of 84%. Moreover, in assay [3], the cell viability, % of control (lower = more cytotoxic) was determined as 94.7%. In [10], this molecule displayed a viability (% of control) of 57.7%. Further, the Potency result in assay [4], in assay [5], in [7] and in assay [8] was “inactive” throughout.

Regarding `CC(=O)C1=C(O)C=C2Oc3c(C(C)=O)c(O)c(C)c(O)c3C2(C)C1=O` (configuration not stated), the parasite growth, % of control (lower = inhibition) in [1] turned out to be 81%. The growth, % of control in [2] was determined as 99%. In [3], the cell viability, % of control (lower = more cytotoxic) is 141%. Also, the Potency result in assay [4], in assay [5], in assay [6], in assay [7] and in assay [8] was “inactive” throughout.

`O=C(O)CCCCC(CCSCc1ccccc1)SCc1ccccc1` (configuration not stated): the parasite growth, % of control (lower = inhibition) in assay [1] came to 61.5%. In assay [2], this molecule gave a growth, % of control of 63.9%. Besides, the cell viability, % of control (lower = more cytotoxic) in assay [3] amounted to 54.3%. Further, the Potency result in [4], in [5], in assay [6], in assay [7], in assay [8] and in assay [9] was “inactive” in each case.

Consider `CC(=O)N[C@@H]1[C@H](O[C@@H]2c3ccc(c(Cl)c3)Oc3cc4cc(c3O[C@H]3O[C@H](CO)[C@@H](O)[C@H](O)[C@H]3NC(=O)CCCCCCCC(C)C)Oc3ccc(cc3Cl)C[C@H]3NC(=O)[C@H](N)c5ccc(O)c(c5)Oc5cc(O)cc(c5)[C@H](NC3=O)C(=O)N[C@H]4C(=O)N[C@H]3C(=O)N[C@@H]2C(=O)N[C@@H](C(=O)O)c2cc(O)cc(O[C@H]4O[C@H](CO)[C@@H](O)[C@H](O)[C@H]4O)c2-c2cc3ccc2O)O[C@H](CO)[C@@H](O)[C@@H]1O`, for which the parasite growth, % of control (lower = inhibition) in assay [1] was 159%. Further, the growth, % of control in assay [2] was 675%. Besides, the cell viability, % of control (lower = more cytotoxic) in assay [3] amounted to 82.7%. Also, the Potency result in assay [4], in assay [5], in assay [6], in assay [7], in assay [8] and in assay [9] was “inactive” in each case.

As for `Nc1nc(=O)n([C@H]2C[C@H](O)[C@@H](CO)O2)cc1F`, the parasite growth, % of control (lower = inhibition) in [1] is 85.7%. In assay [2], this molecule displayed a growth, % of control of 107%. For the same molecule, the cell viability, % of control (lower = more cytotoxic) in assay [3] is 190%. The Potency entry in assay [4] and in assay [5] was “inactive” throughout. Besides, the Potency was 93.5 nM (active) in [7] and 66.2 nM (active) in [8].

As for `O=S(=O)(O)CCSSCCS(=O)(=O)O`, in assay [1], the parasite growth, % of control (lower = inhibition) was 69.9%. Besides, in [2], the growth, % of control was 76%. Moreover, the cell viability, % of control (lower = more cytotoxic) in [3] worked out at 33.7%. The Potency in [4] was 29600 nM (active). Further, the Potency result in assay [5], in [6], in assay [7] and in assay [8] was “inactive” throughout.

Take `CC(C=CC(=O)NO)=C[C@@H](C)C(=O)c1ccc(N(C)C)cc1`: the parasite growth, % of control (lower = inhibition) in assay [1] was 9.43%. For the same molecule, in assay [2], the growth, % of control is 3.58%. The cell viability, % of control (lower = more cytotoxic) in assay [3] amounted to 2.63%. Further, the Potency result in assay [4] and in [5] was “inactive” each time. For the same molecule, the Potency in assay [6] was 526 nM (active); in assay [7], 743 nM (active); in assay [8], 187 nM (active); in [9] it was 332 nM (active).

For the molecule `O=c1[nH]c(=O)n([C@H]2C[C@@H](O)[C@@H](CO)O2)cc1F`, the parasite growth, % of control (lower = inhibition) in assay [1] came to 58.8%. The molecule further returned a growth, % of control in assay [2] of 138%. Moreover, the cell viability, % of control (lower = more cytotoxic) in [3] was determined as 74.8%. For the same molecule, the Potency result in assay [4] and in [5] was “inactive” in each case. Besides, the Potency in assay [6] was 59 nM (active); in [7], 93.5 nM (active); in assay [8], 59 nM (active); in assay [9], 59 nM (active).

Take `N#CC(=C(O)c1ccc(Cl)cc1Cl)c1nc2cc(Cl)ccc2c(=O)[nH]1`: the parasite growth, % of control (lower = inhibition) in assay [1] was found to be 99%. The growth, % of control in assay [2] worked out at 74%. For the same molecule, the cell viability, % of control (lower = more cytotoxic) in assay [3] is 34.3%. Further, the Potency result in assay [4], in [5], in [6], in assay [7], in [8] and in assay [9] was “inactive” throughout.
